PLK1 PBD inh – PLK1 (human) polo-box domain binding inhibition; P53350; Plk1 PBD binding of FITC phosphopeptide, fluorescence polarization; Potency, µM, usual class: inhibitors; 360,000 tested, 2.8% active; further: series mostly up to about 57 µM; nearly all actives have a fitted effect of over 65% in size
USP1 inh – inhibitors of human USP1/UAF1 deubiquitinase | O94782 | recombinant USP1/UAF1, Ub-Rhodamine cleavage fluorescence | Potency, µM (series often up to 57.1 µM), most hits filed as inhibitors | 390,000 tested, 0.23% active | AID 743255; further: nearly all actives have a fitted effect of over 60% in size
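In this screen, compounds sit with the deubiquitinase complex (1nM) for 15 min at room temperature before Ub-Rho is added at 150nM final. Fluorescence rise is then followed for 6 reads every 60 seconds.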
PI5P4K alpha inh – blocks human PI5P4K alpha kinase activity; P48426; PI5P4Kalpha enzyme, ADP-Glo luminescence, 60 min; hits give low values; max response, %; 330,000 tested, 1.2% active; active means max response of -50% or lower; inconclusive means between -30% and -50%; inactive means -30% or higher; further: value at the top dose of about 77 µM
Target sequence (P48426 whole entry, looked up): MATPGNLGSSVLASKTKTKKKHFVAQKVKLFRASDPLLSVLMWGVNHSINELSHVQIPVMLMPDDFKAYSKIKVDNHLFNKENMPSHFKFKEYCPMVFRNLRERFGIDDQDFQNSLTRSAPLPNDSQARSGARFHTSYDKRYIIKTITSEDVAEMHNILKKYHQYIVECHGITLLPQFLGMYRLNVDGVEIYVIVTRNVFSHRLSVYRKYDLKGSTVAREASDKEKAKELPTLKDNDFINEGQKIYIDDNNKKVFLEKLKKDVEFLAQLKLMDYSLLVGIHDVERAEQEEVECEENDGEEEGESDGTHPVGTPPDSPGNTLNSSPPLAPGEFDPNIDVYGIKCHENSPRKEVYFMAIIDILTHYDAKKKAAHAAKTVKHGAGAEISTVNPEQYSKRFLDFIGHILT
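Enzyme plus substrate dispensed, test compounds pinned in, then ATP (5 microM final) added. After 60 min at RT, ADP-Glo reagent 1 for 45 min and reagent 2 for 30 min preceded luminescence imaging.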
USP2a inh – USP2a (human) protease inhibition; USP2 core, Ub-CHOP2 coupled fluorogenic reporter, 485/531; Potency, µM (doses to about 38.3 µM), most hits filed as inhibitors; 330,000 tested, 0.01% active
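Deubiquitinase activity read as fluorescence (485/531 nm) after Ub-CHOP2 cleavage activates the enterokinase reporter on its substrate; USP2 core 10nM, Ub-CHOP2 and substrate 25nM each, 30min compound preincubation then 60min RT; data normalized to NEM, curves fitted.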
WRN inhibitor – inhibitors of human WRN helicase. Q14191. WRN helicase unwinding, fluorescent forked duplex, kinetic. Potency, µM (doses to about 114 µM), actives largely listed as inhibitors. 360,000 tested, 0.46% active. AID 651768; further: nearly all actives have a fitted effect of over 55% in size
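Screening of the MLSMR collection measured strand separation of a quenched forked DNA duplex (100 nM) by 20 nM WRN with 2 mM ATP, all final. Compounds were preincubated with enzyme 15 min at room temperature.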
Large screens that a line does not name were inactive. The list is not random: actives were taken first. Their share in the collection is about 3.3%. Unless noted, the call rests on the fitted dose curve; in most records, active means well fitted curve in the direction sought with a large enough effect; inconclusive means small, poorly fitted or top-dose-only effect, or another doubt; inactive means no such curve, though single readings can be large; an effect the other way counts as inactive or inconclusive.

CN(Cc1cccc2ccccc12)C(=O)c1cc(COc2c(F)cccc2F)on1	none
CC(=O)c1ccc(NS(=O)(=O)c2c(C)nc3scc(C)n3c2=O)cc1	none (no result: PLK1 PBD inh, PI5P4K alpha inh, USP2a inh, WRN inhibitor)
COc1ccc(Cl)cc1S(=O)(=O)N1CCCC1=O	PLK1 PBD inh 26.7µM, USP1 inh inconclusive
CCOC(=O)c1cccc(NC(=O)CCC(=O)N2CC(C)Oc3ccc(C)cc32)c1 (stereo not given)	none (no result: PLK1 PBD inh, PI5P4K alpha inh, USP2a inh, WRN inhibitor)
COc1c(O)cc2oc(-c3ccc(O)cc3)cc(=O)c2c1O	USP1 inh inconclusive
CCc1ccc(-n2c(=O)c3ccccc3n3c(=S)[nH]nc23)cc1	PLK1 PBD inh 9.5µM
Cc1ccc(C(=O)Cn2cnc3ccccc3c2=O)cc1	PLK1 PBD inh 29.9µM
Cc1sc(NC(=O)C2CCCO2)c(C(N)=O)c1C (stereo not given)	PLK1 PBD inh 16.8µM, PI5P4K alpha inh inconclusive
CCCN(C(=O)c1sc2nc3n(c(=O)c2c1C)CCCC3)c1ccccc1C	none (no result: PLK1 PBD inh, PI5P4K alpha inh, USP2a inh, WRN inhibitor)
CCN(Cc1ccncc1)C(=O)c1cc(COc2c(F)cccc2F)on1	PLK1 PBD inh 29.9µM
Cc1ccc(C)c(Nc2ncnc3c2cnn3-c2ccc(F)cc2)c1	none (no result: PLK1 PBD inh, PI5P4K alpha inh, USP2a inh, WRN inhibitor)
O=C(O)CCCN=CC1=C(O)CNC1=O	PLK1 PBD inh 29.9µM
NS(=O)(=O)c1ccc(-c2ccc(/C=C3\NC(=S)NC3=O)o2)cc1	PLK1 PBD inh inconclusive, USP1 inh inconclusive, PI5P4K alpha inh -66
CCCCCOCC1CC(C/C(C)=N/NC(N)=S)C(=O)O1 (stereo not given)	PLK1 PBD inh 26.7µM
CCN(C(=O)c1cn(-c2cccc(OC)c2)c(=O)c2ccccc12)c1ccccc1C	none (no result: PLK1 PBD inh, PI5P4K alpha inh, USP2a inh, WRN inhibitor)
CCOC(=O)c1c(/C=N/Nc2ccccc2)c2sc(C)cc2n1C	none (no result: PLK1 PBD inh, USP1 inh, PI5P4K alpha inh, WRN inhibitor)
COc1ccc2c(c1)c[n+](C)c1c3cc(OC)c(OC)cc3ccc21	PLK1 PBD inh 11.9µM (no result: USP1 inh, USP2a inh)
CN(NS(=O)(=O)c1ccc([N+](=O)[O-])cc1)c1ccccc1	PLK1 PBD inh 2.99µM (no result: USP2a inh)
O=C(N/N=C/c1cc(Cl)ccc1O)c1ccncc1	PLK1 PBD inh 3.4µM, PI5P4K alpha inh inconclusive
O=C(Nc1ccccc1Cl)C(Cl)C(=O)c1ccccc1 (stereo not given)	PLK1 PBD inh 1.68µM, WRN inhibitor inconclusive
O=C(COC(=O)c1ccco1)Nc1nc2ccc([N+](=O)[O-])cc2s1	PI5P4K alpha inh -54
Cc1ccc(C2=NN(S(=O)(=O)c3ccccc3)C(c3ccco3)C2)cc1 (stereo not given)	none
CCN(Cc1ccncc1)C(=O)c1cc(COc2ccc(F)cc2Cl)on1	none
COc1ccc(CNC(=O)COC(=O)c2cc(C)nc3ccccc23)cc1	none
CC(=O)N1CCc2cc(Br)cc(S(=O)(=O)N3CCC(C(=O)Nc4ccc(C(C)C)cc4)CC3)c21	none (no result: PLK1 PBD inh, PI5P4K alpha inh, USP2a inh, WRN inhibitor)
COc1ccc(Cl)cc1S(=O)(=O)N1CCN=C1c1ccccc1	none
O=C(Nc1ccc2nc3n(c(=O)c2c1)CCCCC3)c1cc([N+](=O)[O-])ccc1F	none
COc1ccc(-c2cc(-c3ccccc3)c(C#N)c(SCC(=O)O)n2)cc1	PLK1 PBD inh inconclusive (no result: USP2a inh)
COc1ccc(-c2cc(-c3ccccc3)nc(SC(C)C(=O)O)c2C#N)cc1 (stereo not given)	PLK1 PBD inh 27µM, PI5P4K alpha inh inconclusive
COc1cc2c(C(=O)N3CCN(c4ccc(F)cc4)CC3)cn(CC(C)C)c(=O)c2cc1OC	none (no result: PLK1 PBD inh, PI5P4K alpha inh, USP2a inh, WRN inhibitor)
CN(Cc1ccccc1)C(=O)c1csc([C@@H]2C[C@H](O)[C@@H](CO)O2)n1	none (no result: USP1 inh, USP2a inh)
Cc1nn2c(=S)[nH]nc2[nH]c1=O	PLK1 PBD inh inconclusive, PI5P4K alpha inh -53.4, WRN inhibitor inconclusive
O=C(O)CSc1ncnc2scc(-c3ccccc3)c12	PI5P4K alpha inh -76
C/C(N)=C(/C#N)C(=O)CSc1nc2ccccc2[nH]1	WRN inhibitor inconclusive (no result: PI5P4K alpha inh)
O=C(O)CCCCCNS(=O)(=O)c1ccc2c3c(cccc13)C(=O)N2	WRN inhibitor inconclusive
Cc1nc2scc(C)n2c(=O)c1S(=O)(=O)NC(C)c1ccccc1 (stereo not given)	PLK1 PBD inh 18.9µM

High-throughput results as filed in PubChem BioAssay.
